Values joined by “and” are separate entries in the source; they are usually repeats but may differ in a detail not shown here. Equal values may be shown once. Results filed as inconclusive are left out. Where a structure was tested more than once in an assay, its records may differ in their call. Active and inactive are the calls of the source. How the source made its calls, unless noted: active means hit-call score of the fitted dose curve at least 0.9, where 1 is the maximum; inactive means score below 0.9.
Key:
[1] = ATG_PBREM_CIS: Attagene CIS-FACTORIAL HepG2 Assay for human Phenobarbital-responsive Enhancer Module (PBREM) (AID 2282955); details: HepG2 PBREM cis-reporter, Attagene multiplexed transcription; actives raise or lower the signal
Outline: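 After a 24 h incubation with test chemical, transfected HepG2 cells yield total RNA; reporter-specific RT-PCR products are fluorescently labelled, HpaI-digested and resolved by capillary electrophoresis against ROX size standards.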

[2] = molecular target: Paired box protein Pax-6 (Homo sapiens) (UniProt P26367); test: ATG_Pax6_CIS: Attagene CIS-FACTORIAL HepG2 Assay for human Paired Box 6 (PAX6) (AID 2282956); details: HepG2 CIS-FACTORIAL PAX6 reporter transcription, RNA readout; actives raise or lower the signal
Chain of Paired box protein Pax-6 (Homo sapiens) (P26367 whole entry, looked up): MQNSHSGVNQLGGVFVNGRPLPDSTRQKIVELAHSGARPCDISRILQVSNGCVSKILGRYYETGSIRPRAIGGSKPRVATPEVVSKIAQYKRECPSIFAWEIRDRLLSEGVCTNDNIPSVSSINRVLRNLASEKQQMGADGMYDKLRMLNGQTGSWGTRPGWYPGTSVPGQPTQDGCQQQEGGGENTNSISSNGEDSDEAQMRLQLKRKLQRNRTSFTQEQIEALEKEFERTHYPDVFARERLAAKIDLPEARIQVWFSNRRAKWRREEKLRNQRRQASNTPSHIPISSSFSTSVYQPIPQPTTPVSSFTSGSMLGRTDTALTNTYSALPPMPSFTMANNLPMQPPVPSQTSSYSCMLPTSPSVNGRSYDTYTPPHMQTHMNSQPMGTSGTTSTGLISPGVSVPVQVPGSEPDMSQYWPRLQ
Outline: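 Fluorescent RT-PCR products separated by capillary electrophoresis report PAX6-linked promoter mRNA in HepG2 cells 24 h post-dose. Curves fitted bidirectionally, DMSO as negative control.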

[3] = ATG_PXRE_CIS: Attagene CIS-FACTORIAL HepG2 Assay for human Pregnane X Receptor Element (PXRE) (AID 2282957); details: HepG2 Attagene CIS-FACTORIAL PXRE reporter, mRNA; actives raise or lower the signal
Outline: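 Reporter transcripts under endogenous PXR-responsive cis-regulation quantified from total RNA of transfected HepG2 cells 24 h post-dosing, via RT-PCR with fluorescent primer extension and capillary electrophoresis. Gain or loss of signal fitted against DMSO baseline.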

[4] = ATG_PPRE_CIS: Attagene CIS-FACTORIAL HepG2 Assay for human Peroxisome Proliferator-activated Response Element (PPRE) (AID 2282958); details: HepG2 PPRE cis-element reporter, Attagene transcription factor profiling; actives raise or lower the signal
Outline: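 Multiplexed reporter transcription units under cis-regulatory promoters were transfected into HepG2 cells to capture endogenous factor activity. A 24 h incubation preceded RNA isolation and fluorescent RT-PCR fragment analysis.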

[5] = ATG_RORE_CIS: Attagene CIS-FACTORIAL HepG2 Assay for human RAR-related Orphan Receptor Element (RORE) (AID 2282959); details: HepG2 Attagene cis-factorial RORE reporter, mRNA; actives raise or lower the signal
Outline: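 Fluorescence intensity of reporter-specific cDNA fragments, separated by capillary electrophoresis, gives the signal. Source: HepG2 liver cells transiently transfected with cis-element reporters and exposed 24 h; DMSO-normalized bidirectional fit.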

[6] = ATG_Sox_CIS: Attagene CIS-FACTORIAL HepG2 Assay for human SRY-box transcription factor (SOX) (AID 2282960); details: HepG2 Attagene cis-factorial SOX reporter, mRNA; actives raise or lower the signal
Outline: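 After 24 h of chemical treatment, transfected HepG2 reporter cells are lysed for total RNA. Transcript levels come from RT-PCR with labelled primer extension and capillary electrophoresis, analysed bidirectionally versus DMSO.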

[7] = molecular target: Transcription factor Sp1 (Homo sapiens) (UniProt P08047); test: ATG_Sp1_CIS: Attagene CIS-FACTORIAL HepG2 Assay for human Specificity Protein 1 (Sp1) (AID 2282961); details: HepG2 Sp1 cis-reporter transcription, actives raise or lower the signal
Chain of Transcription factor Sp1 (Homo sapiens) (P08047 whole entry, looked up): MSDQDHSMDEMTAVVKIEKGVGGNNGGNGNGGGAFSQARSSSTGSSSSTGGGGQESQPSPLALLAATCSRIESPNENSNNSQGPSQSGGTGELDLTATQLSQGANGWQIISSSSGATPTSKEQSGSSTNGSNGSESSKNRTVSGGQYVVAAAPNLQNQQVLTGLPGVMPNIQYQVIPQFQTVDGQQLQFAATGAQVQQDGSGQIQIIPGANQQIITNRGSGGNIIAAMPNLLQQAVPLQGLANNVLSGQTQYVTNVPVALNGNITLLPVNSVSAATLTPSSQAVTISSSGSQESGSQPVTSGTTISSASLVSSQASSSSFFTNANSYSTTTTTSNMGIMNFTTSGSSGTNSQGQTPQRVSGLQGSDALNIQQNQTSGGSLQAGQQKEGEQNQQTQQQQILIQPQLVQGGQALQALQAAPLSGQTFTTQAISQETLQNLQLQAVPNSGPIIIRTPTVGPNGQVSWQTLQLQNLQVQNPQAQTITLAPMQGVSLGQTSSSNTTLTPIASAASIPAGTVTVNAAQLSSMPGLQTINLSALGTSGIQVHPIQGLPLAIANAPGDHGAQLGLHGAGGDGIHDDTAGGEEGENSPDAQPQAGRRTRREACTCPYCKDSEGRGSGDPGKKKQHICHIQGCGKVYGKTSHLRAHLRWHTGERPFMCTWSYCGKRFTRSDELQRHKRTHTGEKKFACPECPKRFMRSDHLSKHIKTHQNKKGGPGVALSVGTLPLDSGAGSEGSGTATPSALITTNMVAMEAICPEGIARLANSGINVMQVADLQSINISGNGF
Outline: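 Sp1-driven reporter mRNA, read as capillary electrophoresis fluorescence after RT-PCR, in transiently transfected HepG2 cells dosed for 24 h; signal change in either direction relative to DMSO.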

[8] = ATG_SREBP_CIS: Attagene CIS-FACTORIAL HepG2 Assay for human Sterol Regulatory Element Binding (SREBP) (AID 2282962); details: HepG2 Attagene cis-factorial SREBP reporter, mRNA; actives raise or lower the signal
Outline: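 Endogenous factor activity is measured in HepG2 through multiplexed reporter units under cis-element control. Following a 24 h incubation, reporter transcripts are reverse-transcribed, PCR-amplified and sized by capillary electrophoresis; activity is fitted in both directions relative to DMSO.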

[9] = molecular target: Signal transducer and activator of transcription 3 (Homo sapiens) (UniProt P40763); test: ATG_STAT3_CIS: Attagene CIS-FACTORIAL HepG2 Assay for human Signal Transducer and Activator of Transcription 3 (STAT3) (AID 2282963); details: HepG2, Attagene cis-factorial STAT3 reporter transcription; actives raise or lower the signal
Chain of Signal transducer and activator of transcription 3 (Homo sapiens) (P40763 whole entry, looked up): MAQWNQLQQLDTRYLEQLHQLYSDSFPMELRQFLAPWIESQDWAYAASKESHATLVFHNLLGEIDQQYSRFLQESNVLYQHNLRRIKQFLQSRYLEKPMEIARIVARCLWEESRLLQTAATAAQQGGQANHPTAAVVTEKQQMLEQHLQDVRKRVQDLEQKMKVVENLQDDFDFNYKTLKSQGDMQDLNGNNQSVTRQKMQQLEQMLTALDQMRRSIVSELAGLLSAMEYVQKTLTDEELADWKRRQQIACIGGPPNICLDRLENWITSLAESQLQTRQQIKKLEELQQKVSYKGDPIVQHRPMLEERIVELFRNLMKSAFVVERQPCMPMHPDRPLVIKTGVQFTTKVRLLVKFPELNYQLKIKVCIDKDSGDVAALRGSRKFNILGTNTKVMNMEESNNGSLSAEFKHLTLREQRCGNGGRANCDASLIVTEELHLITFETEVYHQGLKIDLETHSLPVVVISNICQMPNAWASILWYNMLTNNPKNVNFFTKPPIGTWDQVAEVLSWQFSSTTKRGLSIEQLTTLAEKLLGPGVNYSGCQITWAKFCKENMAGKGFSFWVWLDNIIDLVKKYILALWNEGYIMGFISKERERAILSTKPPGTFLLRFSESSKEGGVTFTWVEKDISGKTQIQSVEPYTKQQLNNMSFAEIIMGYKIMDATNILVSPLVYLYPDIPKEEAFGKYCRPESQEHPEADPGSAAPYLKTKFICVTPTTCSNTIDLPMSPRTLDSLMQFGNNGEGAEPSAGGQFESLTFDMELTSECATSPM
Outline: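 HepG2, MRTU-transfected, 24 h dosing. RNA → RT → PCR → FAM label → HpaI → CE. Bidirectional fit vs DMSO.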

[10] = ATG_TA_CIS: Attagene CIS-FACTORIAL HepG2 Assay for human TA Basal Promoter (AID 2282964); details: HepG2 Attagene CIS-factorial TA basal promoter reporter; actives raise or lower the signal
Outline: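 Steps: transfect HepG2 with MRTUs; dose 24 h; isolate RNA, DNase-treat, reverse-transcribe; PCR and FAM-label reporter cDNA; digest with HpaI 2h at 37 C; run capillary electrophoresis. Activity fitted both directions against DMSO.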

[11] = ATG_TCF_b_cat_CIS: Attagene CIS-FACTORIAL HepG2 Assay for human T-Cell-Factor with beta-catenin (TCF/b-cat) (AID 2282965); details: HepG2 TCF/beta-catenin cis-reporter transcription, actives raise or lower the signal
Outline: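 Using capillary electrophoresis as the read-out, labelled reporter cDNA fragments from transiently transfected HepG2 were sized and quantified. Exposure lasted 24 hours; activity in either direction was referenced to DMSO.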

[12] = ATG_TAL_CIS: Attagene CIS-FACTORIAL HepG2 Assay for human TAL Basal Promoter (AID 2282966); details: HepG2 Attagene cis-factorial TAL promoter reporter; actives raise or lower the signal;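 further: background control endpoint measuring basal TAL promoter reporter mRNA not a specific factor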
Outline: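 Background-control endpoint: basal TAL promoter reporter transcripts in transiently transfected HepG2, measured 24 h after dosing. Read-out by RT-PCR with fluorescent primer extension and capillary electrophoresis; gain or loss of signal fitted relative to DMSO.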

[13] = ATG_TGFb_CIS: Attagene CIS-FACTORIAL HepG2 Assay for human Transforming Growth Factor (TGF) (AID 2282967); details: HepG2 Attagene CIS TGFb reporter, mRNA transcription; actives raise or lower the signal
Outline: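 Cells were dosed for 24 hours, after which total RNA was reverse-transcribed and reporter sequences amplified, labeled and sized by capillary electrophoresis. Activity was fitted in both directions against DMSO.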

[14] = ATG_VDRE_CIS: Attagene CIS-FACTORIAL HepG2 Assay for human Vitamin D Receptor Element (VDRE) (AID 2282968); details: HepG2 VDRE cis-reporter transcription, actives raise or lower the signal
Outline: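 Steps: transfect HepG2 with multiple reporter transcription units; dose chemicals 24 h; isolate RNA; RT-PCR; label with 6-FAM primer extension; HpaI digest; capillary electrophoresis. Curves fitted both directions against DMSO.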

[15] = molecular target: Estrogen receptor (Homo sapiens) (UniProt P03372); test: ATG_ERa_TRANS: Attagene TRANS-FACTORIAL HepG2 Assay for human Estrogen Receptor alpha (ERa) (AID 2282970; active means hit-call score of the fitted dose curve at least 0.9, where 1 is the maximum); details: HepG2 Attagene TRANS ERa GAL4 reporter, mRNA
Chain of Estrogen receptor (Homo sapiens) (P03372 whole entry, looked up, the tested form may be a part): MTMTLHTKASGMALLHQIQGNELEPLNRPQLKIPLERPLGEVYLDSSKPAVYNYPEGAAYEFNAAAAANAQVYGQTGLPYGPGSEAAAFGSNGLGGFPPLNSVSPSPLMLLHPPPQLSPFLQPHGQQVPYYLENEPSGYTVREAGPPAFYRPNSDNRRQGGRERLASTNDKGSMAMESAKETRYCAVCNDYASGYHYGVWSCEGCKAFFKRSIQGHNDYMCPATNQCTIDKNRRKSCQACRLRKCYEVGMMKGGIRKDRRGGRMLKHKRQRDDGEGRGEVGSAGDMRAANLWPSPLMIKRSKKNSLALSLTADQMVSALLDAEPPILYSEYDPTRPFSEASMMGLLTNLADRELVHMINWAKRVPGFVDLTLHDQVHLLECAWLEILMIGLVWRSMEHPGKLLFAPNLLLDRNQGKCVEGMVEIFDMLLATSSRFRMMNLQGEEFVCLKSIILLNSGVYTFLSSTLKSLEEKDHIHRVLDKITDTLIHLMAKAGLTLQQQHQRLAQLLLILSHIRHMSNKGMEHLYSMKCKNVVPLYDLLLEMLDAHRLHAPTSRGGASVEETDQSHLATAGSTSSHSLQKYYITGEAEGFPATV
Outline: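 Reporter transcripts were measured 24 h after dosing by RT-PCR with fluorescent primer extension and capillary electrophoresis. The system is transiently transfected HepG2 expressing exogenous NR-Gal4 chimeras driving GAL4-UAS reporters; DMSO is the baseline.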

[16] = molecular target: X-box-binding protein 1 (Homo sapiens) (UniProt P17861); test: ATG_Xbp1_CIS: Attagene CIS-FACTORIAL HepG2 Assay for human X-box Binding Protein 1 (XBP1) (AID 2282972); details: HepG2 XBP1 cis-element reporter, Attagene multiplex; actives raise or lower the signal
Chain of X-box-binding protein 1 (Homo sapiens) (P17861 whole entry, looked up): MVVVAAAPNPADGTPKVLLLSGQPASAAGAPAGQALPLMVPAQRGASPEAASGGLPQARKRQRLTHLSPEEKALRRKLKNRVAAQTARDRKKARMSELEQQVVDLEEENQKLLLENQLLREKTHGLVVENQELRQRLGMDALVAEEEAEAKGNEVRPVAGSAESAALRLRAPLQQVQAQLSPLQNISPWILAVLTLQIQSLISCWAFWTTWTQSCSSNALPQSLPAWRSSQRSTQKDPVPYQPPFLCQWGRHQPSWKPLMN
Outline: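 Multiplexed cis-reporter readout in transfected HepG2 liver cells. Exposure lasted 24 hours. Activity in either direction was fitted against DMSO as negative control and baseline.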

[17] = molecular target: Nuclear receptor subfamily 1 group I member 3 (Homo sapiens) (UniProt Q14994); test: ATG_CAR_TRANS: Attagene TRANS-FACTORIAL HepG2 Assay for human Constitutive Androstane Receptor (CAR) (AID 2282969; active means hit-call score of the fitted dose curve at least 0.9, where 1 is the maximum;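 further: activators raise reporter mRNA above DMSO so AC50 marks induction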); details: HepG2 Attagene TRANS-FACTORIAL CAR reporter
Chain of Nuclear receptor subfamily 1 group I member 3 (Homo sapiens) (Q14994 whole entry, looked up, the tested form may be a part): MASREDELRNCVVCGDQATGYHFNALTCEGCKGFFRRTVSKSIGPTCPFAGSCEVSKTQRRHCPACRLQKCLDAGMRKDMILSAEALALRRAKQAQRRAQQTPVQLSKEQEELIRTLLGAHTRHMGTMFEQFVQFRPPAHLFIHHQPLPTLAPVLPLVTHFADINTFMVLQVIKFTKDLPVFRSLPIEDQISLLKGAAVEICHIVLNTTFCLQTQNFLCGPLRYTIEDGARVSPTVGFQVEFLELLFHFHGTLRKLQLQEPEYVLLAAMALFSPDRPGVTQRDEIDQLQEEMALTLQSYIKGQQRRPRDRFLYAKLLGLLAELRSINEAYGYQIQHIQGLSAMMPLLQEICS
Outline: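 Steps: transient transfection of HepG2 with multiple GAL4-UAS reporter units; 24 h compound incubation; RNA isolation, RT-PCR, 6-FAM primer extension, HpaI digest; capillary electrophoresis. Gain-of-signal relative to DMSO negative control.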

[18] = ATG_M_19_TRANS: Attagene TRANS-FACTORIAL HepG2 Assay for M19 Transcription Factor (Internal Marker) (AID 2282974; active means hit-call score of the fitted dose curve at least 0.9, where 1 is the maximum); details: HepG2 Attagene TRANS-FACTORIAL M19 internal marker reporter
Outline: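 Measured here: internal-marker reporter transcript from HepG2 cells transfected with MRTUs, harvested at 24 h. cDNA PCR products were 6-FAM labelled by primer extension, cut with HpaI for 2 h at 37 C, and resolved by CE.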

[19] = ATG_GAL4_TRANS: Attagene TRANS-FACTORIAL HepG2 Assay for GAL4 (Internal Marker) (AID 2282976; active means hit-call score of the fitted dose curve at least 0.9, where 1 is the maximum); details: HepG2 Attagene TRANS GAL4 internal marker reporter
Outline: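 In transfected human HepG2 liver cells dosed 24 h, GAL4 reporter mRNA serves as a baseline marker. Detection by RT-PCR with fluorescent capillary electrophoresis, activity fitted upward relative to DMSO.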

[20] = molecular target: Estrogen-related receptor gamma (Homo sapiens) (UniProt P62508); test: ATG_ERRg_TRANS: Attagene TRANS-FACTORIAL HepG2 Assay for human Estrogen-Related Receptor gamma (ERRg) (AID 2282977; active means hit-call score of the fitted dose curve at least 0.9, where 1 is the maximum;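 further: hits increase reporter signal over DMSO so potencies reflect activators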); details: HepG2 Attagene TRANS reporter, ERRg transactivation
Chain of Estrogen-related receptor gamma (Homo sapiens) (P62508 whole entry, looked up, the tested form may be a part): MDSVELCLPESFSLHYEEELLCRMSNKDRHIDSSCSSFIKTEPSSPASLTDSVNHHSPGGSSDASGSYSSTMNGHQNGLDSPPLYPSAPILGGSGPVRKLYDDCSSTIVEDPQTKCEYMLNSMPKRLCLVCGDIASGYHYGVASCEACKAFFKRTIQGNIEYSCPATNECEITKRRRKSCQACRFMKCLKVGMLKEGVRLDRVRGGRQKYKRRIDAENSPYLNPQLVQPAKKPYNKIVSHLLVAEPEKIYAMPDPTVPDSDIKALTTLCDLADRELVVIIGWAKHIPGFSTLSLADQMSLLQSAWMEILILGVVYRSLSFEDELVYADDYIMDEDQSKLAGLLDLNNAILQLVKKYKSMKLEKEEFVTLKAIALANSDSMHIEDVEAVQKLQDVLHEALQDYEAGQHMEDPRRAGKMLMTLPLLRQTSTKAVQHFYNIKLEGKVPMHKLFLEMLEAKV
Outline: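 Exogenous NR-Gal4 chimera activity measured as reporter transcript induction after 24 h in transiently transfected HepG2 cells. RNA reverse-transcribed, PCR-amplified, 6-FAM-labelled and resolved by capillary electrophoresis; increase over DMSO baseline.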

Measured: AC50

Cc1ccc(-c2c(Cl)nc(C#N)n2S(=O)(=O)N(C)C)cc1
active: [1] 11.9 µM | [3] 3.08 µM | [4] 11.9 µM | [5] 16.3 µM | [7] 11.9 µM | [14] 11.9 µM | [16] 8.26 µM
not listed: [17] | [18] | [19] | [20]
inactive: all other assays above

C=CCC1=C(C)C(OC(=O)C2C(C=C(C)C)C2(C)C)CC1=O (stereo not drawn)
inactive: [1] | [2] | [5] | [6] | [7] | [8] | [9] | [10] | [11] | [12] | [13] | [17] | [15] | [16] | [18] | [19] | [20]
active: [2] 64.5 µM [middle of 4 runs] | [3] 566 nM [middle of 6 runs] | [5] 27.2 µM [middle of 4 runs] | [6] 90.4 µM and 105 µM | [7] 54.2 µM [middle of 5 runs] | [10] 30.9 µM and 52.5 µM and 74.7 µM | [11] 48.8 µM [middle of 5 runs] | [12] 105 µM | [13] 178 µM | [15] 26.8 µM | [16] 53.5 µM [middle of 5 runs]

CC(C)C1(C)N=C(c2nc3ccccc3cc2C(=O)O)NC1=O (stereo not drawn)
active: [3] 11.1 µM
not listed: [18] | [19]
inactive: all other assays above

CCOC(=O)C(Cl)Cc1cc(-n2nc(C)n(C(F)F)c2=O)c(F)cc1Cl (stereo not drawn)
active: [3] 39.8 µM
not listed: [14] | [18] | [19] | [20]
inactive: all other assays above

COP(N)(=O)SC (stereo not drawn)
not listed: [14] | [19] | [20]
inactive: all other assays above

Cc1c(F)c(F)c(COC(=O)C2C(/C=C(\Cl)C(F)(F)F)C2(C)C)c(F)c1F (stereo not drawn)
active: [3] 13.8 µM | [15] 50 µM
not listed: [1] | [5] | [14] | [17] | [18] | [19] | [20]
inactive: all other assays above

CC1=C(C(=O)Nc2ccccc2)SCCO1
active: [3] 40.4 µM
not listed: [1] | [14] | [17] | [18] | [19]
inactive: all other assays above

CCNc1nc(Cl)nc(NC(C)C)n1
active: [3] 27.4 µM [middle of 4 runs]
not listed: [1] | [14] | [17]
inactive: all other assays above

C=CC1(C)OC(=O)N(c2cc(Cl)cc(Cl)c2)C1=O (stereo not drawn)
active: [3] 17.3 µM and 31.1 µM and 33 µM
inactive: [2] | [3] | [4] | [5] | [6] | [7] | [8] | [9] | [10] | [11] | [12] | [13] | [15] | [16] | [18] | [19]

CC1COC(Cn2cncn2)(c2ccc(Oc3ccc(Cl)cc3)cc2Cl)O1 (stereo not drawn)
active: [3] 2 µM | [4] 3.17 µM | [8] 1.97 µM | [13] 3.17 µM
not listed: [1] | [5] | [14] | [17] | [18] | [19]
inactive: all other assays above

CS/C(C)=N/OC(=O)N(C)SN(C)C(=O)O/N=C(\C)SC
not listed: [14] | [19]
inactive: all other assays above

CC(Oc1ccc(Cl)cc1Cl)C(=O)O (stereo not drawn)
active: [3] 79.7 µM
not listed: [1] | [4] | [14] | [15] | [17] | [19] | [20]
inactive: all other assays above

COc1nc(C)nc(NC(=O)NS(=O)(=O)c2ccccc2CCC(F)(F)F)n1
active: [3] 18.9 µM and 50 µM and 33.4 µM
not listed: [14] | [19]
inactive: all other assays above

CC(C)(C)c1ccc(CSc2cnn(C(C)(C)C)c(=O)c2Cl)cc1
active: [1] 0.527 µM | [3] 2.14 µM | [5] 1.88 µM | [7] 0.0129 µM | [14] 0.574 µM | [15] 26.5 µM
not listed: [4] | [18]
inactive: all other assays above

COP(=S)(OC)Oc1nc(Cl)c(Cl)cc1Cl
active: [3] 13.7 µM | [8] 32 µM | [15] 33.1 µM
not listed: [4] | [14] | [19]
inactive: all other assays above

Cc1cc(Cl)ccc1OCC(=O)O
not listed: [4] | [20]
inactive: all other assays above

Reference: PubChem BioAssay (EPA / NIEHS)
